Reference: PubChem BioAssay AID1159580 (chemical genetic matrix, 2015)
“And” between values parts separate entries of the source, which are not always exact repeats. Equal values may be shown once. In all, about 5,500 compounds went through this assay and about 2,000 (36%) were called active. Another 18% or so got no clear call; they are omitted. No stated cut-off is given here; in the data, active means normalized growth mostly below about 0.91 (no sharp cut-off); inconclusive means no clear call, values can overlap the other calls; inactive means mostly above about 0.92. The list shows a part of the results.

Experiment: chemical genetic growth profiling, strain panel (AID 1159580);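 further: tested at 20 µM; growth read once vehicle control cultures reached saturation at 30 °C; 1 = growth at the plate median or of vehicle wells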
Conditions: S. cerevisiae deletion strains, growth OD

Measured: normalized growth

NC1C[C@H]1c1ccccc1 (stereo partly specified)
inactive: locus YAL013W, strain DEP1, stronger effect = lower value 1.01 | locus YAL021C, strain ccr4, stronger effect = lower value 1 | locus YAL026C, strain drs2, stronger effect = lower value 0.985 | locus YAL030W, strain snc1, stronger effect = lower value 0.985 | locus YBL061C, strain skt5, stronger effect = lower value 0.991 | locus YBR009C, strain hhf1, stronger effect = lower value 1 | locus YBR021W, strain FUR4, stronger effect = lower value 0.983 | locus YBR023C, strain chs3, stronger effect = lower value 0.983 | locus YBR171W, strain sec66, stronger effect = lower value 0.978 | locus YBR229C, strain ROT2, stronger effect = lower value 1 | locus YBR231C, strain swc5, stronger effect = lower value 0.98 | locus YBR279W, strain paf1, stronger effect = lower value 0.985 | locus YCL011C, strain gbp2, stronger effect = lower value 0.977 | locus YCL016C, strain dcc1, stronger effect = lower value 0.981 | locus YCL029C, strain bik1, stronger effect = lower value 0.978 | locus YCL069W, strain vba3, stronger effect = lower value 0.992 | locus YCR088W, strain abp1, stronger effect = lower value 0.992 | locus YDL005C, strain med2, stronger effect = lower value 0.953 | locus YDL035C, strain GPR1, stronger effect = lower value 1.01 | locus YDL040C, strain nat1, stronger effect = lower value 0.976 | locus YDL074C, strain BRE1, stronger effect = lower value 0.999 | locus YDL101C, strain DUN1, stronger effect = lower value 1 | locus YDL134C, strain PPH21, stronger effect = lower value 1.01 | locus YDL185W, strain tfp1, stronger effect = lower value 0.985 | locus YDL192W, strain arf1, stronger effect = lower value 0.995 | locus YDR001C, strain nth1, stronger effect = lower value 0.985 | locus YDR069C, strain doa4, stronger effect = lower value 0.98 | locus YDR101C, strain arx1, stronger effect = lower value 0.977 | locus YDR137W, strain rgp1, stronger effect = lower value 0.986 | locus YDR150W, strain NUM1, stronger effect = lower value 1 | locus YDR159W, strain sac3, stronger effect = lower value 0.984 | locus YDR162C, strain NBP2, stronger effect = lower value 1.01 | locus YDR195W, strain ref2 0.974 | locus YDR297W, strain sur2, stronger effect = lower value 1 | locus YDR318W, strain mcm21, stronger effect = lower value 0.972 | locus YDR334W, strain swr1, stronger effect = lower value 0.993 | locus YDR335W, strain msn5, stronger effect = lower value 0.997 | locus YDR388W, stronger effect = lower value 0.979 | locus YDR392W, strain spt3, stronger effect = lower value 0.991 | locus YDR502C, strain sam2, stronger effect = lower value 0.979 | locus YEL003W, strain gim4, stronger effect = lower value 0.993 | locus YEL037C, strain rad23, stronger effect = lower value 0.989 | locus YEL061C, strain CIN8 (second series), stronger effect = lower value 0.977 | locus YEL061C, strain CIN8, stronger effect = lower value 1.01 | locus YER015W, strain faa2, stronger effect = lower value 0.99 | locus YER016W, strain bim1, stronger effect = lower value 1.01 | locus YER110C, stronger effect = lower value 0.989 | locus YER111C, strain swi4, stronger effect = lower value 0.959 | locus YER155C, strain BEM2 (second series), stronger effect = lower value 0.976 | locus YER155C, strain BEM2, stronger effect = lower value 0.995 | locus YER167W, strain BCK2, stronger effect = lower value 1.01 | locus YFR010W, strain ubp6, stronger effect = lower value 1.04 | locus YGL078C, strain dbp3, stronger effect = lower value 0.973 | locus YGL086W, strain mad1, stronger effect = lower value 0.988 | locus YGL167C, strain pmr1, stronger effect = lower value 0.985 | locus YGL173C, strain kem1, stronger effect = lower value 0.991 | locus YGL227W, strain vid30, stronger effect = lower value 0.979 | locus YGL240W, strain doc1, stronger effect = lower value 0.991 | locus YGL248W, strain PDE1, stronger effect = lower value 1 | locus YGL253W, strain hxk2, stronger effect = lower value 0.985 | locus YGR078C, strain PAC10, stronger effect = lower value 0.989 | locus YGR135W, strain pre9, stronger effect = lower value 0.974 | locus YGR229C, strain SMI1, stronger effect = lower value 0.997 | locus YGR252W, strain gcn5, stronger effect = lower value 0.919 | locus YHR013C, strain ard1, stronger effect = lower value 0.962 | locus YHR027C, strain rpn1, stronger effect = lower value 0.995 | locus YHR030C, strain SLT2, stronger effect = lower value 1 and 0.953 | locus YHR079C, strain IRE1 (second series), stronger effect = lower value 0.975 | locus YHR079C, strain IRE1, stronger effect = lower value 0.983 | locus YHR094C, strain hxt1, stronger effect = lower value 0.989 | locus YHR129C, strain ARP1, stronger effect = lower value 1.01 | locus YHR142W, strain chs7, stronger effect = lower value 0.967 | locus YHR200W, strain rpn10, stronger effect = lower value 0.976 | locus YIL066C, strain RNR3, stronger effect = lower value 1.01 | locus YIL073C, strain SPO22, stronger effect = lower value 1.01 | locus YIL125W, strain kgd1, stronger effect = lower value 0.986 | locus YIR030C, strain dcg1, stronger effect = lower value 0.988 | locus YJL092W, strain hpr5, stronger effect = lower value 0.992 | locus YJL095W, strain BCK1 (second series), stronger effect = lower value 1 | locus YJL095W, strain BCK1, stronger effect = lower value 1.01 and 0.965 | locus YJL115W, strain asf1, stronger effect = lower value 0.976 | locus YJL129C, strain trk1, stronger effect = lower value 0.963 | locus YJL134W, strain LCB3, stronger effect = lower value 1 | locus YJL154C, strain vps35, stronger effect = lower value 0.973 | locus YJL164C, strain tpk1, stronger effect = lower value 0.999 | locus YJL166W, strain qcr8, stronger effect = lower value 1.01 | locus YJL168C, strain set2, stronger effect = lower value 0.983 | locus YJL187C, strain SWE1 (second series), stronger effect = lower value 1.01 | locus YJL187C, strain SWE1, stronger effect = lower value 0.992 | locus YJR043C, strain POL32, stronger effect = lower value 0.995 | locus YJR066W, strain TOR1, stronger effect = lower value 0.931
